According to ChEMBL document CHEMBL1157539, “Thousands of chemical starting points for antimalarial lead identification” (Nature, 2010):

Tested on: Plasmodium falciparum
Assay: GSK_TCMDC: Inhibition of Plasmodium falciparum Dd2 in whole red blood cells, using parasite LDH activity as an index of growth. Test compounds present at 2uM
Assay type: functional

SMILES	Inhibition
Cc1cc(N[C@@H](Cc2ccccc2)C(=O)NCCOc2ccccc2)nc(Nc2ccccc2)n1.O=C(O)C(F)(F)F	63%
Cc1cccc2nc(-c3cccc(-c4ccc(NC(=O)Cc5ccc[n+]([O-])c5)cc4)c3)[nH]c12	87%
COc1ccc(-c2ccc(NC(=O)c3cccc(Cl)c3)cc2)cc1CN(C)CCN(C)C.O=C(O)C(F)(F)F	35%
Cc1cccc2nc(-c3ccc(-c4ccc(NC(=O)C(C)CN5CCN(C)CC5)cc4)s3)[nH]c12 (stereo unspecified)	99%

Tested on: HepG2
Assay: GSK_TCMDC: Percent inhibition of human HepG2 cell line. Test compounds present at 10uM.
Assay type: functional

SMILES	Inhibition
O=C(Nc1cccc(C(F)(F)F)c1)c1cccc2nc(C(F)(F)F)[nH]c12	81%
Cc1ccc(S(=O)(=O)NC2CCN(c3ccnc4cc(Cl)ccc34)C2)cc1.O=C(O)C(F)(F)F (stereo unspecified)	21%
COc1cc(C(C)C)ccc1C1CCN(CCCCNC(=O)c2ccc(NC(=O)c3ccc(Cl)cc3)cc2)CC1.O=C(O)/C=C/C(=O)O	100%
CCOC(=O)c1cc(C(=O)OC)c2ccccn12	44%
CC(C)C[C@@H](NC(=O)NC1CCC(CCN2C3CCC2CC(OC(=O)C(CO)c2ccccc2)C3)CC1)C(O)(c1ccccc1)c1ccccc1 (stereo partly specified)	21%
COc1ccc(-n2nc(C)c3c2NC(=O)CC3c2ccccc2OCc2ccc(F)cc2)cc1 (stereo unspecified)	53%
Nc1c2c(nc3ccc(Oc4ccc(Br)cc4Br)cc13)CCCC2	33%
C=CCn1c(=N)c(C(=O)NCc2ccc(F)cc2)cc2c(=O)n3cccc(C)c3nc21	16%
CN(C)CCOc1ccc2c(=O)cc(CCc3cccc(F)c3F)n(CC(=O)N(C)Cc3ccc(-c4ccc(C(F)(F)F)cc4)cc3)c2c1.O=C(O)C(O)C(O)C(=O)O	33%
O=C(Nc1ccc(-c2cccc(-c3nc4cc(F)ccc4[nH]3)c2)cc1)Nc1ccsc1	34%
NCC1CCCN1Cc1ccc(-c2ccc(-c3nc4cc(C(F)(F)F)ccc4[nH]3)s2)cc1.O=C(O)C(F)(F)F (stereo unspecified)	31%
Cc1[nH]c2ccc(-c3ccccc3)cc2c(=O)c1Br	0%
Cc1cccc2nc(-c3cccc(-c4cccc(NC(=O)c5cncn5C)c4)c3)[nH]c12	0%
Cl.O=C(Nc1ccc2c(c1)CCN(C1CCC1)CC2)c1ccc(-c2cn3ccccc3n2)cc1	13%
CCCCN(CCCC)CCC(O)C(=Cc1ccc(Cl)cc1Cl)c1ccc(C(F)(F)F)cc1N (stereo unspecified)	0%
CC(=O)c1ccc(-c2ccc(C(=O)NCCCCN3CCC(c4ccc5c(c4OCC(N)=O)CCCC5)CC3)cc2)s1	26%

SMILES	Inhibition
OC(CNC1CCCCC1)Cn1c2ccc(Br)cc2c2cc(Br)ccc21 (stereo unspecified)	10%
O=C(Nc1ccc(Br)cc1)N(CCN1CCOCC1)CC(O)COCc1ccc(F)cc1.O=C(O)C(F)(F)F (stereo unspecified)	5%
CNCCNCc1cccc(-c2ccc(-c3nc4cc(C(F)(F)F)ccc4[nH]3)cc2)c1.O=C(O)C(F)(F)F	21%
O=S(=O)(Nc1ccc(CCN2CCCCC2CCN2CCCC2)cc1)c1ccc(-c2ccccc2)cc1 (stereo unspecified)	18%
O=C(/C=C/c1ccc(Cl)c(Cl)c1)NCCCCCCN1CCN(C(=O)Nc2ccc(Cl)c(C(F)(F)F)c2)CC1	47%
CCCCCOc1ccc(C(O)C(CCC(CN2CCCCCC2)C(O)c2ccc(OCCCCC)cc2)CN2CCCCCC2)cc1.Cl (stereo unspecified)	99%
N#Cc1ccc(C(=O)NC2CCN(CCCCCNC(=O)/C=C/c3ccc(Cl)c(Cl)c3)CC2)cc1	13%
Cc1cccc2nc(-c3cccc(-c4ccc(NC(=O)c5ccncc5)cc4)c3)[nH]c12	34%
COc1cccc(CNC[C@@H](O)[C@H](Cc2ccccc2)NC(=O)c2cc(C(C)C)cc(N3CCCC3=O)c2)c1	1%
CC1CCCCC1N(C)C1CCN(CCCNC(=O)C=Cc2ccc(Cl)cc2Cl)CC1 (stereo unspecified)	53%
Nc1ccc(-c2nc3cc(Oc4ccc5[nH]c(-c6ccc(N)cc6)nc5c4)ccc3[nH]2)cc1	18%
CCCCOc1ccc(-c2nc3ccccc3[nH]2)cc1	21%
Br.CC1(C)NC(N)=NC(=N)N1OCCCOc1cc(Cl)cc(Cl)c1	62%
O=C(NCCc1ccccc1F)c1cc(Br)cc(N2CCN(c3ccncc3)CC2)c1.O=C(O)C(F)(F)F	29%
CCNc1cc(C)nc(Nc2ccc(NC(=O)c3ccc(OC)c(OC)c3)cc2)n1	19%
Cc1noc(-c2ccc3c(c2)CCN(CCC2CCC(NC(=O)/C=C/c4ccc(F)cc4)CC2)CC3)n1.Cl (stereo unspecified)	44%
